We go through 38 molecules from PubChem BioAssay (NCATS).

Records with an inconclusive call do not appear. Values without a mark were called inactive. Active and inactive are the calls of the source. Unless noted, calls come from the whole dose curve; as a rule, active = well fitted curve in the direction sought with a large enough effect; inconclusive = small, poorly fitted or top-dose-only effect, or another doubt; inactive = no such curve, though single readings can be large; an effect the other way counts as inactive or inconclusive.
% is set by controls: 0 for no effect and ±100 for the full control effect; potency is the fitted concentration of half-maximal effect.

Sequence of Cytochrome P450 2C9 (Homo sapiens) (P11712 whole entry, looked up): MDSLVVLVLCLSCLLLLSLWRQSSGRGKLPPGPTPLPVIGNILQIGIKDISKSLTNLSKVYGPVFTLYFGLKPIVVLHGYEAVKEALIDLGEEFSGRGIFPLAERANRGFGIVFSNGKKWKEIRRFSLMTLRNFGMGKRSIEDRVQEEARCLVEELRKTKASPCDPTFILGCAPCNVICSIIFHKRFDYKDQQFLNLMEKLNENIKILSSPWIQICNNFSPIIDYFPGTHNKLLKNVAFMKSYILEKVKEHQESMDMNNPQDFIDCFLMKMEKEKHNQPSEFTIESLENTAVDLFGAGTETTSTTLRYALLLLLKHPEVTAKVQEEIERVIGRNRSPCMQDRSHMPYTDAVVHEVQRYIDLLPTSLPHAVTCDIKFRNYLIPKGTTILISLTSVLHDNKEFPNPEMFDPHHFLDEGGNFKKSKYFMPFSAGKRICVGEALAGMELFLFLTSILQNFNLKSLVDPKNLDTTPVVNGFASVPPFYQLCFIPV

For the first assay, the target named is Cytochrome P450 2C9 (Homo sapiens) (UniProt P11712). As to the kind of experiment: Cytochrome P450 family 2 subfamily C member 9 (CYP2C9) small molecule antagonists: luciferase biochemical (cell-free) qHTS assay (AID 1645842; active = well fitted curve in the direction sought with a large enough effect in the repeat runs; an effect the other way counts as inactive or inconclusive; note: nearly all actives have a fitted effect of over 55% in size). The conditions noted are these: P450-Glo CYP2C9 enzyme assay, luciferin luminescence; series mostly up to 57.4 µM; activity change, negative = inhibition: at the top concentration. An outline of the steps:
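Luminescence, after 20 min with luciferin detection reagent, reflected CYP2C9 turnover during a 1 h NADPH-driven reaction at 37C. Enzyme-substrate mix contained 0.4% bovine serum albumin and was preincubated with compound 10 min at room temperature.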
`Cc1ncc(CO)c(CN)c1O`: the “activity change, negative = inhibition” value is 11.4%. Regarding `COC(=O)N/N=C/c1c[n+]([O-])c2ccccc2[n+]1[O-]`, the “activity change, negative = inhibition” value was 2.4%.

On to `CC1(C)S[C@@H]2[C@H](NC(=O)C(C(=O)O)c3ccccc3)C(=O)N2[C@H]1C(=O)O` (stereo partly drawn), for which the “activity change, negative = inhibition” value was 5.51%. Still for that read-out and setting: with `CC(=O)Oc1cccc(C)c1` the figure was 1.11%. `CCCCCOC(=O)Nc1nc(=O)n([C@@H]2O[C@H](C)[C@@H](O)[C@H]2O)cc1F`: the Potency result was “inactive”. Turning to `CC(=O)N[C@H]1[C@H]([C@H](O)[C@H](O)CO)OC(C(=O)O)=C[C@@H]1N=C(N)N`, the “activity change, negative = inhibition” value is 30.3%. Still for that read-out and setting: next, `O=C(O)C(S)C(S)C(=O)O` (stereo not drawn): -4.67%. On to `CC1(C)S[C@@H]2[C@H](N=CN3CCCCCC3)C(=O)N2[C@H]1C(=O)O`, for which the “activity change, negative = inhibition” value is 15.2%. On the same count and under the same terms, with `CC(C)c1cc2c(cc1S(=O)(=O)O)[C@@]1(C)CCC[C@@](C)(C(=O)O)[C@@H]1CC2` the figure was 16.1%; with `C[C@@H]1O[C@@H](OC[C@H]2O[C@@H](Oc3c(-c4ccc(O)c(O)c4)oc4cc(O)cc(O)c4c3=O)[C@H](O)[C@@H](O)[C@@H]2O)[C@H](O)[C@H](O)[C@H]1O`, 16.1%. For the molecule `NC(=O)CCCCC1CCSS1` (stereo not drawn), the “activity change, negative = inhibition” value was -3.25%. `CC(=O)Nc1ccc(C(=O)O)cc1`: the “activity change, negative = inhibition” value is 19.1%. Take `Cc1cc(-n2nc3ccc(Cl)cc3n2)c(O)c(C(C)(C)C)c1`: the “activity change, negative = inhibition” value is -4.66%. With `CN1CC(=O)NC1=N`, the “activity change, negative = inhibition” value was 3.53%. For `O=C(O)COC(=O)Cc1ccccc1Nc1c(Cl)cccc1Cl`, the Potency is 17.4 µM (active).

For the molecule `O=C(O)Cc1cn(-c2ccccc2)nc1-c1ccc(Cl)cc1`, the Potency was 4.36 µM (active). With `Cc1c(I)c(=O)n(-c2ccccc2)n1C`, the “activity change, negative = inhibition” value is 5.71%.

Regarding `CCOC(N)=O`, the “activity change, negative = inhibition” value was 24.5%. As to `NC(=O)NC1NC(=O)NC1=O` (stereo not drawn), the “activity change, negative = inhibition” value is 2.64%. Take `NC(=O)NS(=O)(=O)c1ccc(N)cc1`: the “activity change, negative = inhibition” value was 10.6%. The same measure, in the same setting: next, `CC(=O)Oc1cccc(O)c1`: 4.64%; `O=C(O)c1ccc(OCCCOc2ccc(C(=O)O)cc2)cc1`: 1.6%; `Cc1ccsc1C(=CCCN1CCC[C@@H](C(=O)O)C1)c1sccc1C`: 2.85%.

As for `CN(C(=O)c1c(O)c2ccccc2n(C)c1=O)c1ccccc1`, the “activity change, negative = inhibition” value was -2.19%.

In the case of `CN1CCN(C(=O)C2CCCCC2)CC1`, the “activity change, negative = inhibition” value was -1.75%. For `COC(=O)c1cccnc1`, the “activity change, negative = inhibition” value is 4.39%.

For `O=C(O)c1ccccc1OP(=O)(O)O`, the “activity change, negative = inhibition” value was 8.31%. Still for that read-out and setting: next, `C[C@]1(Cn2ccnn2)[C@H](C(=O)O)N2C(=O)C[C@H]2S1(=O)=O`: -0.826%. Same read-out and setting: next, `C[n+]1ccccc1/C=N/O`: 22.1%. Same read-out and setting: next, `O=C(NCN1CCOCC1)c1cnccn1`: 0.886%; `NCC1CCC(C(=O)Oc2ccc(CCC(=O)O)cc2)CC1` (stereo not drawn): 4.81%; `C/C=C1\[C@H]2C=C(C)C[C@]1(N)c1ccc(=O)[nH]c1C2`: 11%. Regarding `C[N+]1(C)CCCC(OC(=O)C(O)(c2ccccc2)c2ccccc2)C1` (stereo not drawn), the “activity change, negative = inhibition” value was 2.4%. Same read-out and setting: next, `O=C(O)CCCCC1CCSS1` (stereo not drawn): -0.666%. With `CC[N+](C)(CC)CCOC(=O)C1c2ccccc2Oc2ccccc21`, the “activity change, negative = inhibition” value was 7.78%. `COc1nccnc1NS(=O)(=O)c1ccc(N)cc1`: the “activity change, negative = inhibition” value is -1.58%.

In the case of `CCCCCC(C)N` (stereo not drawn), the “activity change, negative = inhibition” value was 14.3%.

Tested on in another assay: not listed separately
Description: Primary qHTS for inhibitors of nuclear receptor binding SET domain protein 2 (NSD2) in an isogenic RCH-ACV NSD2 p.E1099K mutant (9B) (AID 1645876). Note: nearly all actives have a fitted effect of over 70% in size. The conditions noted are these: RCH-ACV (leukaemia line) NSD2 E1099K (9B) viability, CellTiter-Glo, 72 h; series mostly up to 44.9 µM; activity change, negative = viability loss: at the top concentration. For orientation: qHTS replaces the single test concentration by a dilution series.
Consider `Cc1ncc(CO)c(CN)c1O`, for which the outcome was inactive.

Regarding `COC(=O)N/N=C/c1c[n+]([O-])c2ccccc2[n+]1[O-]`, the Potency is 23.7 µM (active).

With `CC1(C)S[C@@H]2[C@H](NC(=O)C(C(=O)O)c3ccccc3)C(=O)N2[C@H]1C(=O)O` (stereo partly drawn), the “activity change, negative = viability loss” value is -8.9%.

On to `CC(=O)Oc1cccc(C)c1`, for which the “activity change, negative = viability loss” value was 8.52%. As for `CCCCCOC(=O)Nc1nc(=O)n([C@@H]2O[C@H](C)[C@@H](O)[C@H]2O)cc1F`, the Potency entry was “inactive”. In the case of `CC(=O)N[C@H]1[C@H]([C@H](O)[C@H](O)CO)OC(C(=O)O)=C[C@@H]1N=C(N)N`, the “activity change, negative = viability loss” value was 2.66%.

Take `O=C(O)C(S)C(S)C(=O)O` (stereo not drawn): the “activity change, negative = viability loss” value is 8%.

On to `CC1(C)S[C@@H]2[C@H](N=CN3CCCCCC3)C(=O)N2[C@H]1C(=O)O`, for which the “activity change, negative = viability loss” value was 9.29%.

As to `CC(C)c1cc2c(cc1S(=O)(=O)O)[C@@]1(C)CCC[C@@](C)(C(=O)O)[C@@H]1CC2`, the “activity change, negative = viability loss” value was -2.62%. Still for that read-out and setting: with `C[C@@H]1O[C@@H](OC[C@H]2O[C@@H](Oc3c(-c4ccc(O)c(O)c4)oc4cc(O)cc(O)c4c3=O)[C@H](O)[C@@H](O)[C@@H]2O)[C@H](O)[C@H](O)[C@H]1O` the figure was 0.133%. Regarding `NC(=O)CCCCC1CCSS1` (stereo not drawn), the call was inactive. Regarding `CC(=O)Nc1ccc(C(=O)O)cc1`, the outcome was inactive.

Turning to `Cc1cc(-n2nc3ccc(Cl)cc3n2)c(O)c(C(C)(C)C)c1`, the molecule was called inactive. Same read-out and setting: with `CN1CC(=O)NC1=N` the entry was “inactive”. For the molecule `O=C(O)COC(=O)Cc1ccccc1Nc1c(Cl)cccc1Cl`, the “activity change, negative = viability loss” value was 1.54%. Same read-out and setting: next, `Cc1c(I)c(=O)n(-c2ccccc2)n1C`: 9.46%; `CCOC(N)=O`: 1.03%.

In the case of `NC(=O)NC1NC(=O)NC1=O` (stereo not drawn), the molecule was classed as inactive. As to `CC(=O)Oc1cccc(O)c1`, the “activity change, negative = viability loss” value is 0.633%. Still for that read-out and setting: next, `O=C(O)c1ccc(OCCCOc2ccc(C(=O)O)cc2)cc1`: 2.64%. With `Cc1ccsc1C(=CCCN1CCC[C@@H](C(=O)O)C1)c1sccc1C`, the Potency entry was “inactive”. Same read-out and setting: with `CN(C(=O)c1c(O)c2ccccc2n(C)c1=O)c1ccccc1` the entry was “inactive”. `CN1CCN(C(=O)C2CCCCC2)CC1`: the “activity change, negative = viability loss” value was -3.18%. Still for that read-out and setting: next, `COC(=O)c1cccnc1`: -1.26%. As to `O=C(O)c1ccccc1OP(=O)(O)O`, the molecule was classed as inactive. `C[C@]1(Cn2ccnn2)[C@H](C(=O)O)N2C(=O)C[C@H]2S1(=O)=O`: the “activity change, negative = viability loss” value was 8.27%. For `C=CCNC(N)=S`, the “activity change, negative = viability loss” value is 3.2%.

Turning to `C[n+]1ccccc1/C=N/O`, the molecule was called inactive.

For the molecule `O=C(NCN1CCOCC1)c1cnccn1`, the “activity change, negative = viability loss” value was -14.9%. Consider `NCC1CCC(C(=O)Oc2ccc(CCC(=O)O)cc2)CC1` (stereo not drawn), for which the result was inactive.

In the case of `C/C=C1\[C@H]2C=C(C)C[C@]1(N)c1ccc(=O)[nH]c1C2`, the “activity change, negative = viability loss” value was 2.56%. Same read-out and setting: next, `C[N+]1(C)CCCC(OC(=O)C(O)(c2ccccc2)c2ccccc2)C1` (stereo not drawn): -8.92%. The same measure, in the same setting: with `O=C(O)CCCCC1CCSS1` (stereo not drawn) the figure was -0.451%. Turning to `CC[N+](C)(CC)CCOC(=O)C1c2ccccc2Oc2ccccc21`, the “activity change, negative = viability loss” value was 9.6%. Consider `COc1nccnc1NS(=O)(=O)c1ccc(N)cc1`, for which the “activity change, negative = viability loss” value was -6.57%. Take `CCCCCC(C)N` (stereo not drawn): the molecule was called inactive.
